These results are taken from ChEMBL document CHEMBL4513216, “Probing the Open Global Health Chemical Diversity Library for Multistage-Active Starting Points for Next-Generation Antimalarials” (ACS Infect Dis, 2020).

Out of some 69,000 compounds screened, about 8,600 (12%) showed an effect of 50% or more. The entries come from a sample that favours strong results as a whole.

This test has as its system Plasmodium berghei. Briefly: Screen against P. berghei liver stage (PbLuc), transformed with Luciferase, at 10uM. In kind it is functional, HepG2. The conditions noted are these: tested at 10 uM.
With `O=C1COc2cc(C(=O)NS(=O)(=O)c3ccc(F)cc3F)ccc2N1`, the INHIBITION is on record as 33.3%. In the case of `CC(C)C1CN(S(C)(=O)=O)CCCN1Cc1ccc(F)cc1` (stereo not given), the INHIBITION is recorded as 24.3%. As to `COc1cccc(-c2nc(CC(=O)NC3(C)CCS(=O)(=O)C3)cs2)c1` (stereo not given), the INHIBITION amounted to -10.1%. For the compound `CC1CCC2(CC1)Nc1ccccc1CO2` (stereo not given), the INHIBITION is listed as 29.7%.

As to `CCn1cc(NC(=O)C2CCN(CC(=O)NCC(C)C)CC2)cn1`, the INHIBITION stood at 37.4%.

Turning to `CN(C)C(=O)COc1ccccc1CNC1CCc2ncnn2C1` (stereo not given), the INHIBITION amounted to 33.6%. Under `COCCN1CCCc2sc(C(=O)Nc3ccc(C)nc3)nc21` stands 16.9%; under `CCOC(=O)c1ccccc1NC(=O)CN(C)Cc1ccccc1Cl`, 68.9%; under `O=C(c1cccc(F)c1)N1CCCC1c1ncc2c(n1)CCNC2` (stereo not given), 36.7%. Turning to `O=C(Nc1ccccc1)N1CCC2(CC(=O)N(c3ccsc3)C2)C1` (stereo not given), the INHIBITION is on record as -12.2%. Turning to `C[C@]1(O)CCN(Cc2ncccc2F)C[C@@H]1Oc1cccc(F)c1`, the INHIBITION was -4.51%.

For the compound `CN(C)C(=O)CN1C[C@H]2CC[C@@H](C1)N(C(=O)CCCn1cncn1)C2`, the INHIBITION was determined as 8.07%. Under `Cc1sc(-c2ccco2)nc1C(=O)N1CCCC1Cn1cccn1` (stereo not given) stands 34.7%. `CC(C)Cn1ncc(C(=O)NS(=O)(=O)C2CCCC2)c1C1CC1`: the INHIBITION was 58.8%.

Consider `Cc1ccc(C)c(C(=O)CN2C(=O)c3ccccc3CS2(=O)=O)c1`, for which the INHIBITION stood at 56.8%. In the case of `O=c1c2cccc(C(F)(F)F)c2ncn1CCN1CCNCC1`, the INHIBITION is reported as -100%. Next, `CC1(C)CN(C(CNC2=NCCN2)c2ccc(Cl)cc2)CCO1` (stereo not given): 1.84%; `Cc1nn(C)cc1Cn1c(=O)c(C)nc2ccccc21`: -11.4%. Turning to `CN(C)Cc1ccccc1Cn1cncc1-c1cnn(C)c1`, the INHIBITION was determined as 12.8%.

Regarding `CCCc1cncnc1N1CCC(NCCc2nc(O)cc(O)n2)CC1`, the INHIBITION was 8.23%.

Take `CCS(=O)(=O)N1CCOC2(CCCN(Cc3ccccn3)C2)C1` (stereo not given): the INHIBITION turned out to be -28.1%. Take `CC(=O)NCCNC(=O)c1cnc(C(C)(C)C)s1`: the INHIBITION is 30.6%. Next, `Cc1cc(C(=O)CN2C(=O)c3ccccc3CS2(=O)=O)c(C)[nH]1`: 56.4%. Consider `Cc1ccc(-c2nn(C)c(C(=O)O)c2Br)cc1`, for which the INHIBITION is 62.8%. Turning to `COCCn1cnc2ccc(NC(=O)c3ccc(OC)cc3)cc2c1=O`, the INHIBITION was -13.6%. Take `O=C(NCC1CCN(CCc2ccccc2)C1)c1c(F)cccc1F` (stereo not given): the INHIBITION came to 45.1%. Under `Cc1cccc(C(=O)Oc2cc(=O)n3cccc(C)c3n2)c1` stands -51.1%; under `Cc1c(C(=O)O)sc2nc(C(F)(F)F)ccc12`, -11.9%.

In the case of `Cc1ccc(CNC(C)c2nnc3n2CCCC3)o1` (stereo not given), the INHIBITION is -4.48%. `Cc1ccc(OCC(O)COC2CCOCC2)c(Br)c1` (stereo not given): the INHIBITION is -98.4%.

With `CCOC(=O)COc1ccc(C(C)=O)c(O)c1`, the INHIBITION came out at 38.2%. For the compound `CCc1ccc(CN2CCN(c3cccc(OC)c3)C(=O)C2)nc1`, the INHIBITION is given as -8.99%. As to `Cc1cccc(CN2CCc3c(nc(N4CCCCC4C)[nH]c3=O)C2)n1` (stereo not given), the INHIBITION was 18.2%. Turning to `c1coc(CN2CCO[C@H]3[C@@H](OCC4CC4)CC[C@@H]32)c1`, the INHIBITION came to 6.67%. Next, `CN1C(=O)C(c2ccccc2)CC12CCN(CCOCCO)CC2` (stereo not given): -26.4%. Under `CN1C(=O)C[C@H]2[C@H]1CCN2Cc1cccc(C#N)c1` stands 7.77%.

Regarding `Cc1nc(C(=O)N2CCC(c3nnc(Cn4ccnc4)n3C)CC2)cs1`, the INHIBITION was -19.5%.

On to `COCc1nc2cc(NCc3scnc3C)ccc2o1`, for which the INHIBITION is reported as 70.5%. For `CNS(=O)(=O)c1ccc(CNC(=O)c2cccc(C)n2)cc1`, the INHIBITION is 37.4%. For the compound `CN(Cc1ccco1)[C@@H]1CN(Cc2cccnc2)C[C@@H]2CCCO[C@@H]21`, the INHIBITION is listed as 30.4%.

Turning to `O=C(c1ccc(Br)s1)N1CCN(Cc2ccc(OC(F)(F)F)cc2)CC1`, the INHIBITION worked out at 79%.

Take `CCN(CC1CCCO1)C(=O)NCCNC(=O)c1ccccc1F` (stereo not given): the INHIBITION is reported as 34.5%. Turning to `CC(C)N1CCc2c(c(COc3cncnc3)nn2CC2CC2)C1`, the INHIBITION stood at 2.4%. Regarding `CCn1cnnc1CNC(=O)N1CCN(Cc2ccco2)CC1`, the INHIBITION was -2.19%. Take `Cn1ccnc1C(=O)N1CCC2(CCN2CC2CC2)C1` (stereo not given): the INHIBITION was 13.7%. Regarding `O=C(O)[C@@H]1CN(C(=O)CCC(F)(F)F)C[C@H]1c1ccncc1`, the INHIBITION is 11.6%. Turning to `Cc1ncc(S(C)(=O)=O)c(N(C)CCCc2cnn(C)c2)n1`, the INHIBITION came out at 29.1%. `Cn1c(C2CCCCN2C(=O)CN2CCCC2=O)nc2ccccc21` (stereo not given): the INHIBITION is 61.5%. Turning to `COCC1CN(C(=O)c2ccoc2C)Cc2nccn2C1` (stereo not given), the INHIBITION is 35.3%. Take `Cc1ccc(C)c(C(=O)NC2CCC(N3C(=O)CCC3=O)CC2)c1` (stereo not given): the INHIBITION is -56.4%. Take `c1ccc(CN2CCc3c(CNc4nccs4)n[nH]c3C2)nc1`: the INHIBITION was 34.4%.

With `CN1CCN(S(=O)(=O)c2cccc(C#N)c2)c2ccc(F)cc21`, the INHIBITION was 62.4%.

As for `O=C(CN(C1=NCCCC1)c1ccccc1)c1ccc(OC(F)F)cc1`, the INHIBITION was 30.8%.

In the case of `CCn1cnnc1C1CCN(C(=O)c2ccc3ccccc3n2)CC1`, the INHIBITION is 26.4%. Under `O=C1Cc2cc(NC(=O)N3CCCN(Cc4cccs4)CC3)ccc2N1` stands 42.7%.
